Laboratory results taken from PubChem BioAssay.
Calls of active or inactive are those of the source.

Legend:
[1] = test system: Plasmodium falciparum Sir2 (PF13_0152, Sir2A); test: Plasmodium falciparum Sir2A binding compounds – biochemical, small-molecule microarray, 635 nm fluorescence, primary screen (AID 1098); details: fluorescence 635 nm, higher = more signal;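 further: score merges spot fluorescence intensity with its signal-to-noise ratio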
[2] = probe aDKK1 binding to arrayed compounds – biochemical, biotinylated probe, 635/667 nm fluorescence, primary screen (AID 1099); details: small-molecule microarray, higher = more signal;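 further: score merges 667nm spot fluorescence with signal to noise across triplicate slides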
[3] = probe aCHRDL2 binding to arrayed compounds – biochemical, biotinylated probe, 635/667 nm fluorescence, primary screen (AID 1100); details: small-molecule microarray, higher = more signal
[4] = change in splice reporter luminescence, either direction, cell-based, HEK293, spliceosome inhibition project, primary screen (AID 1101); details: HEK293 splicing luciferase reporter, 24 h, higher = more signal, called active from +8 up or from −8 down;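 further: HEK293 cells carrying a splicing-competent luciferase reporter gene; test concentration not given here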
[5] = target: Fibroblast growth factor 10 (Homo sapiens) (UniProt O15520); test: compounds binding fibroblast growth factor 10 – biochemical, small-molecule microarray, 635 nm fluorescence, primary screen (AID 1102); details: FGF10 binding, fluorescence 635 nm, higher = more signal
[6] = test system: glycogen synthase kinase-3 (GSK3A per assay name; protocol says GSK3B); test: compounds binding glycogen synthase kinase-3 – biochemical, small-molecule microarray, 635 nm fluorescence, GSK3A, primary screen (AID 1103); details: fluorescence 635 nm, higher = more signal; further: the record names both GSK3A and GSK3B
[7] = target: Epidermal growth factor receptor (Homo sapiens) (UniProt P00533); test: compounds binding epidermal growth factor receptor – biochemical, small-molecule microarray, 635 nm fluorescence, primary screen (AID 1104); details: EGFR binding, higher = more signal;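 further: score merges 667 nm emission intensity with spot signal to noise over triplicate slides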
[8] = target: Follistatin-related protein 3 (Homo sapiens) (UniProt O95633); test: compounds binding follistatin-related protein 3 – biochemical, small-molecule microarray, 635 nm fluorescence, primary screen (AID 1105); details: FSTL3 binding, higher = more signal;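 further: score merges emission near 667 nm and signal to noise per printed spot across three slides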
[9] = target: Dickkopf-related protein 1 (Homo sapiens) (UniProt O94907); test: small molecules binding DKK1 protein – biochemical, small-molecule microarray, 635 nm fluorescence scan, primary screen (AID 1106); details: higher = more signal;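 further: score merges emission near 667 nm with signal to noise over three replicate slides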
[10] = test system: Inhibin beta A chain (activin A); test: small molecules binding activin A – biochemical, small-molecule microarray, 635 nm fluorescence scan, primary screen (AID 1107); details: INHBA, higher = more signal;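 further: mouse activin A protein probed at 4.33 µg/mL on printed slides; score merges bound-protein fluorescence near 667 nm with spot signal-to-noise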
[11] = test system: Human papillomavirus type 1a protein E7 (residues 44-93); test: small molecules binding HPV E7 44-93 – biochemical, small-molecule microarray, residues 44-93, 635 nm fluorescence, primary screen (AID 1108); details: fluorescence 635 nm, higher = more signal;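 further: E7 fragment applied at 1 µg/mL in TBST for 1 h at 4 C; score combines spot fluorescence with its signal to noise ratio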
[12] = hepatitis C replication reporter changes, two-sided – Huh7 cells, luciferase reporter, HCV replication inhibitor project, primary screen (AID 1109); details: Huh7 HCV replicon luciferase reporter, 48 h; higher = more signal;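 further: huh7 hepatoma cells harbouring a luciferase neomycin HCV replicon reporter; luciferase luminescence as measure of HCV replicon replication; test concentration not given here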
[13] = target: Left-right determination factor 2 (Homo sapiens) (UniProt O00292); test: small molecules binding LEFTY2 protein – biochemical, small-molecule microarray, 635 nm fluorescence scan, primary screen (AID 1110); details: higher = more signal
[14] = target: Calmodulin-1 (Homo sapiens) (UniProt P0DP23); test: small molecules binding calmodulin-1 with EGTA – biochemical, small-molecule microarray, Cy5-labelled CALM1, profiling panel (AID 1111); details: Cy5-CALM1 binding fluorescence, higher = more signal;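 further: labelled calmodulin applied in Tris saline Tween buffer holding calcium plus EGTA and DTT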
[15] = target: Calmodulin-1 (Homo sapiens) (UniProt P0DP23); test: small molecules binding Ca-loaded calmodulin-1 – biochemical, small-molecule microarray, Cy5-labelled CALM1, plus calcium, artefact control for SMM control-protein annotation, profiling panel (AID 1112); details: Cy5-CALM1 binding fluorescence, higher = more signal;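 further: score merges spot fluorescence with signal to noise from triplicate slides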
[16] = probe aWnt5a binding to arrayed compounds – biochemical, biotinylated probe, 635/667 nm fluorescence, primary screen (AID 1113); details: small-molecule microarray, higher = more signal;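 further: score merges 667 nm fluorescence intensity with signal-to-noise per printed feature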
[17] = probe aShh binding to arrayed compounds – biochemical, biotinylated probe, 635/667 nm fluorescence, primary screen (AID 1114); details: small-molecule microarray, higher = more signal;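 further: probe is biotin-labelled aShh protein from a stem cell growth factor screen; measures binding of labelled protein to compounds printed on the slide; score merges feature fluorescence at 667 nm with signal-to-noise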
[18] = probe aNog binding to arrayed compounds – biochemical, biotinylated probe, 635/667 nm fluorescence, primary screen (AID 1115); details: small-molecule microarray, higher = more signal;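 further: probe is biotinylated aNog protein used at 0.15 µg/mL for 1 h at 4 C; z-score combines 667 nm fluorescence of each spot with its signal to noise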
[19] = target: Torsin-1A-interacting protein 1 (Homo sapiens) (UniProt Q5JTV8); test: compound microarray binding of lysate hLAP1 – cell lysate, small-molecule microarray, COS7 lysate, 635/667 nm fluorescence, primary screen (AID 1116); details: 635 nm fluorescence, higher = more signal
[20] = target: Alpha-bungarotoxin (Bungarus multicinctus) (UniProt P60615); test: compounds binding labelled alpha-BTX control protein – biochemical, small-molecule microarray, Alexa647 label, 635/667 nm fluorescence, artefact control for SMM control protein annotation, profiling panel (AID 1117); details: alpha-BTX-A647 binding fluorescence, higher = more signal
Chain of Alpha-bungarotoxin (Bungarus multicinctus) (P60615 whole entry, looked up): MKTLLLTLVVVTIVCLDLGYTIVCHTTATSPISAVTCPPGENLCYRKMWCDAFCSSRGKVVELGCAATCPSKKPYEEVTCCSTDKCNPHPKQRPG

Chain of Left-right determination factor 2 (Homo sapiens) (O00292 whole entry, looked up): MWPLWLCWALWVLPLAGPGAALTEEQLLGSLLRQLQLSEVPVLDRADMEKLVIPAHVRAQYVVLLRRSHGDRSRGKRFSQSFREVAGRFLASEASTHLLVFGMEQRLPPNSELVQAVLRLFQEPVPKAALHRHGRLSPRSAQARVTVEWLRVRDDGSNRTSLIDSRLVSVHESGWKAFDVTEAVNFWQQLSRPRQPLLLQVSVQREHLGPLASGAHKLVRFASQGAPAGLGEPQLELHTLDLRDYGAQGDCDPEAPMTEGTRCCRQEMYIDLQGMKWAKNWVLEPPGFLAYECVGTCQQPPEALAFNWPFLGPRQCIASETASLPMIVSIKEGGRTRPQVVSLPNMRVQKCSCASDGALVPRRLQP
Chain of Fibroblast growth factor 10 (Homo sapiens) (O15520 whole entry, looked up): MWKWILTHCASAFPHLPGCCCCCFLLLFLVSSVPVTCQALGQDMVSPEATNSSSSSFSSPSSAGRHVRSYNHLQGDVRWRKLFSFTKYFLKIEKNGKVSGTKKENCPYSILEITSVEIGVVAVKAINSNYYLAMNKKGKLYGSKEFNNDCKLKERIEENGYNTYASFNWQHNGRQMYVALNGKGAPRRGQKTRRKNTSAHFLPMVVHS
Chain of Torsin-1A-interacting protein 1 (Homo sapiens) (Q5JTV8 whole entry, looked up): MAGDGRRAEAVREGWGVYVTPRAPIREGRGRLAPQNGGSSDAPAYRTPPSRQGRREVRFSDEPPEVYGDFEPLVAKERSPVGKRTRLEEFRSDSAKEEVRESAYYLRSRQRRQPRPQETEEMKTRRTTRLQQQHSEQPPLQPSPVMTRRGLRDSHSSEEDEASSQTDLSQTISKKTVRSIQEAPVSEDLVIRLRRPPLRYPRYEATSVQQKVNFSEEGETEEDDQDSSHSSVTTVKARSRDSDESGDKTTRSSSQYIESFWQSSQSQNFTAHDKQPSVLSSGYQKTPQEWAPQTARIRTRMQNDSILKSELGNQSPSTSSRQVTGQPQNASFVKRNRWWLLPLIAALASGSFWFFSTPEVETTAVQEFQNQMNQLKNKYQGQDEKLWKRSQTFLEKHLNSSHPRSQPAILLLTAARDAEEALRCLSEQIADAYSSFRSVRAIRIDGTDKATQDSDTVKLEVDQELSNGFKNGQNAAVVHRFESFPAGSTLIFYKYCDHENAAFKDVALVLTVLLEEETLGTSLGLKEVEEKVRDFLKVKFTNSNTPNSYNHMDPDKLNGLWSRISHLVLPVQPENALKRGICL
Chain of Follistatin-related protein 3 (Homo sapiens) (O95633 whole entry, looked up): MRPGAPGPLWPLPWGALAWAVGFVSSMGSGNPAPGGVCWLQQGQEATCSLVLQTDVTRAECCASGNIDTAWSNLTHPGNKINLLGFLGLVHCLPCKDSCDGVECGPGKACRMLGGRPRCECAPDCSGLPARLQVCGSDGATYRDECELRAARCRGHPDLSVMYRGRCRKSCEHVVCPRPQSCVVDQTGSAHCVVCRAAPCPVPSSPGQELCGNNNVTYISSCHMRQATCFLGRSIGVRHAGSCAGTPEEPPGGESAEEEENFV
Chain of Dickkopf-related protein 1 (Homo sapiens) (O94907 whole entry, looked up): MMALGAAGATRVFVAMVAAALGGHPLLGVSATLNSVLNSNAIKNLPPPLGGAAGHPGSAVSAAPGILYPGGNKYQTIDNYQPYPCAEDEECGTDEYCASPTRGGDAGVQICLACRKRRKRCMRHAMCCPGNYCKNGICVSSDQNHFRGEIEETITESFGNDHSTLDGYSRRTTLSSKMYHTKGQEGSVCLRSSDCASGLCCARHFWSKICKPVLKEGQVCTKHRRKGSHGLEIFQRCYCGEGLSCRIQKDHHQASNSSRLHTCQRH
Chain of Epidermal growth factor receptor (Homo sapiens) (P00533 whole entry, looked up): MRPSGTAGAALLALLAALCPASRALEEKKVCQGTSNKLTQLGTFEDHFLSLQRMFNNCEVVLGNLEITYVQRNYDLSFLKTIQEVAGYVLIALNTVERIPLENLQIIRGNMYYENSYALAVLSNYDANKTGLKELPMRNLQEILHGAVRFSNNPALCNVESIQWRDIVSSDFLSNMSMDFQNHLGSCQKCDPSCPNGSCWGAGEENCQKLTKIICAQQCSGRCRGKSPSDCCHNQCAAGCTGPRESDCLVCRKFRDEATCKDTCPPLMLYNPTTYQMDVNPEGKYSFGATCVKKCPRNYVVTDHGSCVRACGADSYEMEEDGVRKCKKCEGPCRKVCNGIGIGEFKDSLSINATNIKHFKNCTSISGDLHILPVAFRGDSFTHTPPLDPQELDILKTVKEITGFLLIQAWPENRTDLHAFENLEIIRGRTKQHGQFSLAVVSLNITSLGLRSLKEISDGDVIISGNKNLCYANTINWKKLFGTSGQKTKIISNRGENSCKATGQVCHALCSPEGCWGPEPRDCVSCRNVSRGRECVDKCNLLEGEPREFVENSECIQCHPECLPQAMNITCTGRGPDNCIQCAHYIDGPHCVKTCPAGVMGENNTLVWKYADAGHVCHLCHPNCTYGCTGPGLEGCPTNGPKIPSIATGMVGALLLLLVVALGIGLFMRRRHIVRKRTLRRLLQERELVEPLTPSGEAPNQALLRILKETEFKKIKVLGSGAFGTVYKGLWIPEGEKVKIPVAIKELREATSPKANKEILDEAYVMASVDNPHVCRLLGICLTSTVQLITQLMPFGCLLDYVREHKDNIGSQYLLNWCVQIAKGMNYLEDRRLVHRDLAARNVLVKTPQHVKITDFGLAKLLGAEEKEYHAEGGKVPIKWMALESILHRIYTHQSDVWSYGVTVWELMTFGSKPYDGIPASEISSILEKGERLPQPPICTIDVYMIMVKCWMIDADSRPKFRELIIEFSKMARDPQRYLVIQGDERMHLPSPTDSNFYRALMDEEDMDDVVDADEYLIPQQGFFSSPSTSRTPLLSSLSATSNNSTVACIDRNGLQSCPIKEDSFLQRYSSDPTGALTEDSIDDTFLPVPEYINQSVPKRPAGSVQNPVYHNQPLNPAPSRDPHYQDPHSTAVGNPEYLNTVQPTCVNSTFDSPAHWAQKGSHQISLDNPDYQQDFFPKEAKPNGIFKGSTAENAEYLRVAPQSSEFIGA

| SMILES | composite z-score [1] | composite z-score [2] | composite z-score [3] | z-score [4] | composite z-score [5] | composite z-score [6] | composite z-score [7] | composite z-score [8] | composite z-score [9] | composite z-score [10] | composite z-score [11] | z-score [12] | composite z-score [13] | composite z-score [14] | composite z-score [15] | composite z-score [16] | composite z-score [17] | composite z-score [18] | composite z-score [19] | composite z-score [20] |
| --- | --- | --- | --- | --- | --- | --- | --- | --- | --- | --- | --- | --- | --- | --- | --- | --- | --- | --- | --- | --- |
| CC(C)C(=C=CC[C@@H](O)c1cccc(OCCO)c1)C[C@@H](O)COCc1ccccc1 | 1.04 | -0.119 | -0.118 | -0.952 (inactive) | 0.543 | -0.174 | -0.208 | 0.178 | -0.445 | 0.198 | -0.83 | -0.0464 | 0.136 | 0.275 | 0.265 | -0.141 | 0.0469 | -0.298 | 0.0535 | 0.0211 |
| CN(C)C(=O)[C@]1(CCS(=O)(=O)c2ccccc2)N=C(c2ccc(OCCCO)cc2)O[C@@H]1c1ccccc1 | 1.45 | 0.483 | 0.515 | -0.621 (inactive) | 1.48 | 1.26 | -0.0269 | 0.552 | -0.323 | 0.82 | 1.44 | -2.25 | 0.389 | 1.72 | 0.513 | -0.034 | 0.582 | -0.565 | 1 | 0.915 |
| COC(=O)[C@@]1(Cc2ccc(OC)cc2)[C@H]2c3cc(C(=O)N4CCCC4)n(Cc4ccc(S(C)(=O)=O)cc4)c3C[C@H]2CN1C(=O)c1ccccc1 | 0.645 | 0.807 | 1.29 | 0.699 (inactive) | 0.508 | 0.401 | 0.348 | -0.0139 | -0.802 | 0.881 | 0.918 | -0.887 | -0.0914 | 2.06 | 0.955 | 0.108 | 0.883 | -0.121 | 1.05 | 0.448 |
| COC(=O)C1=CC(CCCO)=CC(c2ccc(CN3CCCC3)cc2)N(Cc2cc3c(cc2Br)OCO3)C=C1C(=O)OC (stereo not given) | 1.16 | 1.12 | 0.986 | -0.967 (inactive) | 1.45 | 0.636 | 0.19 | 1.46 | 0.836 | 1.13 | 1.39 | -0.803 | 0.688 | 1.9 | 0.795 | 0.212 | 0.839 | -0.603 | 1.48 | 0.853 |
| CN(C)CCCC[C@@H]1NC(=O)[C@@H]2C[C@H](C(=O)O)[C@H](c3cccc(OCCO)c3)N2C1=O | 1.25 | -0.336 | -0.165 | 0.0013 (inactive) | -0.376 | -0.461 | -0.277 | -0.306 | 0.333 | -0.7 | -0.927 | -0.282 | -0.43 | -0.832 | -0.238 | -0.0179 | -0.0793 | -0.375 | -0.657 | -0.676 |
| [N-]=[N+]=Nc1ccccc1C[C@]1(C(=O)O)N=C(c2ccc(OCCCO)cc2)O[C@H]1c1ccccc1N=[N+]=[N-] | 0.944 | 1.06 | 1.12 | -1.55 (inactive) | 0.445 | 1.06 | 0.342 | 0.546 | -0.0824 | 0.884 | 0.99 | -1.02 | 0.282 | 2.1 | 0.923 | 0.0859 | -0.0263 | 2 | 1.5 | 1.22 |
| O=c1cccc(-c2ccco2)o1 | 1.28 | -0.148 | -0.617 | 0.935 (inactive) | 0.955 | 0.829 | 0.693 | 1.02 | 1.16 | 1.24 | 0.582 | -0.574 | 0.758 | -0.221 | -1.23 | -0.0179 | 0.0952 | -0.0563 | 0.18 | 0.738 |
| CN1C(=O)C2C=CC(C(O)c3cc(C(F)(F)F)cc(C(F)(F)F)c3)N(Nc3ccccc3)C2C1=O (stereo not given) | 0.395 | -0.224 | 0.0811 | 1.37 (inactive) | 0.0307 | -0.107 | -0.0397 | -0.247 | -0.887 | 0.0638 | 0.792 | -1.08 | -0.715 | 0.345 | -0.151 | -0.0346 | -0.138 | 0.369 | 1.68 | 0.0299 |
| C=C(C)C1CCC(C(O)C2C=CC3C(=O)N(C)C(=O)C3N2Nc2cc(OC)c(OC)c(OC)c2)CC1 (stereo not given) | 0.506 | 0.005 | 0.422 | 0.719 (inactive) | 0.755 | 1.17 | 0.885 | 1.15 | 0.519 | 1.11 | 1.4 | -0.355 | 0.428 | 0.655 | -0.157 | 0.0101 | -0.0243 | 0.993 | -0.161 | 1.26 |
| CN1C(=O)[C@@H]2[C@@H](CC(COc3ccccc3)=C([C@H](O)CCc3ccccc3)[C@@H]2CO)C1=O | -0.194 | -0.0537 | -0.317 | -0.165 (inactive) | -0.0903 | -0.621 | 0.218 | -0.0809 | 0.298 | 0.484 | -0.531 | -0.113 | 0.0752 | -0.548 | -0.343 | -0.243 | -0.304 | -0.398 | 0.0197 | -0.278 |
| COCCCNC(=O)[C@@]1(Sc2ccc(C)cc2)CC(=O)N(Cc2ccccc2Cl)[C@@H]1c1ccc(CO)cc1I | 0.515 | 0.0057 | 0.791 | -0.529 (inactive) | -0.668 | -1.05 | -1.29 | -0.491 | -1.12 | 0.45 | -0.747 | -1.94 | -1.6 | -0.434 | 0.717 | -0.28 | 0.0115 | -0.323 | -1.36 | -0.659 |
